Assay results from PubChem BioAssay (EPA / NIEHS).
“And” between values parts separate entries of the source, which are not always exact repeats. Equal entries are not always repeated. Records with an inconclusive call do not appear. Some structures have more than one record in an assay (separate samples or runs), and their calls can disagree. The source made the active and inactive calls. How the source made its calls, unless noted: active means hit-call score of the fitted dose curve at least 0.9, where 1 is the maximum; inactive means score below 0.9.

Key:
[1] = ATG_NFI_CIS: Attagene CIS-FACTORIAL HepG2 Assay for human Nuclear Factor I (NFI) (AID 2282989); conditions: HepG2 cis-regulatory reporter, NFI response element transcription; actives raise or lower the signal
Method in brief: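 HepG2, transient MRTU, 24 h exposure; RNA→cDNA→PCR→FAM label→HpaI→CE fluorescence. Bidirectional fit, DMSO = baseline.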

[2] = target: Myc proto-oncogene protein (Homo sapiens) (UniProt P01106); test: ATG_Myc_CIS: Attagene CIS-FACTORIAL HepG2 Assay for human Myelocytomatosis (Myc) Proto-Oncogene Transcription Factor (AID 2282990); conditions: HepG2, Attagene cis-reporter transcription factor activity; actives raise or lower the signal
Method in brief: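 Multiplexed cis-reporter transcription in HepG2 cells after 24 h chemical treatment. Reporter mRNA measured by RT-PCR and capillary electrophoresis fluorescence; activity fitted bidirectionally against DMSO control.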

[3] = ATG_NF_kB_CIS: Attagene CIS-FACTORIAL HepG2 Assay for human Nuclear Factor Kappa B (NF-kB) (AID 2282991); conditions: HepG2 Attagene cis-factorial NF-kB reporter mRNA; actives raise or lower the signal
Method in brief: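 HepG2 cells transiently transfected with multiplexed cis-element reporter units measuring endogenous transcription factor activity; reporter mRNA read 24 h after dosing by RT-PCR, fluorescent labelling, HpaI digestion and capillary electrophoresis. Bidirectional fit against DMSO baseline.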

[4] = ATG_NRF2_ARE_CIS: Attagene CIS-FACTORIAL HepG2 Assay for human Nuclear Factor Erythroid 2 Related Factor 2 (NFR2) response to Antioxidant Response Elements (ARE) (AID 2282992); conditions: HepG2 Attagene ARE/NRF2 reporter, transcription factor activity; actives raise or lower the signal
Method in brief: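 Readout: reporter mRNA quantified by RT-PCR plus FAM-labelled primer extension, HpaI digestion and capillary electrophoresis, 24 h after dosing transfected HepG2 cells. Gain or loss of signal is fitted bidirectionally against DMSO baseline.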

[5] = ATG_Oct_MLP_CIS: Attagene CIS-FACTORIAL HepG2 Assay for human Octamer-Binding Transcription Factor (Oct) (AID 2282993); conditions: HepG2 Attagene cis-factorial Oct reporter, mRNA; actives raise or lower the signal
Method in brief: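 Multiplexed cis-reporter assay in human liver HepG2 cells, 24 h incubation. Reporter RNA amplified and labelled, then resolved by capillary electrophoresis; DMSO serves as negative control and baseline.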

[6] = target: Cellular tumor antigen p53 (Homo sapiens) (UniProt P04637); test: ATG_p53_CIS: Attagene CIS-FACTORIAL HepG2 Assay for human p53 Transcription Factor (AID 2282994); conditions: HepG2 p53 cis-element reporter, Attagene mRNA; actives raise or lower the signal
Method in brief: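 Read-out: reporter mRNA by RT-PCR plus capillary electrophoresis with fluorescence detection. Human HepG2 liver cells carried transfected multi-reporter cis-element constructs, dosed 24 h. Gain or loss of signal fitted bidirectionally against DMSO control.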

[7] = target: human Peroxisome Proliferator-activated Receptor alpha (PPARa), PPARA (gene 5465) (UniProt Q07869); test: ATG_PPARa_TRANS: Attagene TRANS-FACTORIAL HepG2 Assay for human Peroxisome Proliferator-activated Receptor alpha (PPARa) (AID 2283001; active means hit-call score of the fitted dose curve at least 0.9, where 1 is the maximum)
Method in brief: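 Exposure: 24 h, transiently transfected HepG2 cells. Endpoint: GAL4-UAS reporter mRNA, RT-PCR with capillary electrophoresis fluorescence. Baseline: DMSO; increases fitted.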

[8] = target: human Peroxisome Proliferator-activated Receptor delta (PPARd), PPARD (gene 5467) (UniProt Q03181); test: ATG_PPARd_TRANS: Attagene TRANS-FACTORIAL HepG2 Assay for human Peroxisome Proliferator-activated Receptor delta (PPARd) (AID 2283002; active means hit-call score of the fitted dose curve at least 0.9, where 1 is the maximum)
Method in brief: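 Multiplexed trans-activation format: HepG2 liver cells expressing exogenous NR-Gal4 chimeras and GAL4-UAS reporters were exposed for 24 h. Reporter mRNA was detected by RT-PCR with capillary electrophoresis fluorescence; activity fitted as gain of signal relative to DMSO.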

[9] = target: Peroxisome proliferator-activated receptor gamma (Homo sapiens) (UniProt P37231); test: ATG_PPARg_TRANS: Attagene TRANS-FACTORIAL HepG2 Assay for human Peroxisome Proliferator-activated Receptor-gamma (PPARg) (AID 2283007; active means hit-call score of the fitted dose curve at least 0.9, where 1 is the maximum)
Method in brief: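 HepG2 cells transiently transfected with multiplexed GAL4-UAS reporter units and exogenous chimeric NR-Gal4 proteins; reporter mRNA quantified after 24 h compound exposure by RT-PCR, fluorescent labelling, HpaI digestion and capillary electrophoresis; gain-of-signal fitted versus DMSO baseline.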

[10] = target: human RAR-related Orphan Receptor beta (RORb), RORB (gene 6096) (UniProt Q92753); test: ATG_RORb_TRANS: Attagene TRANS-FACTORIAL HepG2 Assay for human RAR-related Orphan Receptor beta (RORb) (AID 2283010; active means hit-call score of the fitted dose curve at least 0.9, where 1 is the maximum)
Method in brief: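 Multiplexed transcription-factor reporter assay: HepG2 cells transiently carrying NR-Gal4/GAL4-UAS constructs, 24 h treatment, mRNA quantified by RT-PCR plus capillary electrophoresis fluorescence; activity scored as induction over DMSO.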

[11] = BSK_3C_TissueFactor: BioMAP Diversity Plus: 3C Assay for Tissue Factor Biomarker Activity (AID 2282997); conditions: BioMAP 3C HUVEC, tissue factor biomarker readout; actives raise or lower the signal
Method in brief: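 Readout: Tissue Factor ELISA. Cells: human primary umbilical vein endothelium. Time: 24 h after dosing. Analysis: bidirectional fit, DMSO baseline.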

[12] = BSK_3C_uPAR: BioMAP Diversity Plus: 3C Assay for Urokinase-type plasminogen activator receptor (uPAR) Biomarker Activity (AID 2282998); conditions: BioMAP 3C HUVEC, uPAR biomarker ELISA; actives raise or lower the signal
Method in brief: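 Dose primary human umbilical vein endothelial cells, incubate 24 h, measure cell-surface uPAR by ELISA, then fit the signal in both directions against the DMSO negative control.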

[13] = BSK_3C_VCAM1: BioMAP Diversity Plus: 3C Assay for Vascular cell adhesion molecule 1 (VCAM1) Biomarker Activity (AID 2282999); conditions: BioMAP 3C HUVEC, VCAM1 ELISA, cytokine-stimulated; actives raise or lower the signal
Method in brief: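 Vascular primary endothelium (human umbilical vein) was exposed to chemicals and assayed 24 h later. VCAM-1 levels came from ELISA, with DMSO serving as baseline for bidirectional fitting.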

[14] = BSK_4H_Eotaxin3: BioMAP Diversity Plus: 4H Assay for Eotaxin 3 Biomarker Activity (AID 2283000); conditions: primary human endothelial cells (HUVEC); actives raise or lower the signal
Method in brief: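 HUVEC, 24 h post-dose, ELISA for Eotaxin-3/CCL26. Gain or loss of signal fitted bidirectionally vs DMSO baseline.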

[15] = read-out: Intercellular Adhesion Molecule 1 (ICAM1), ICAM1 (gene 3383); test: BSK_3C_ICAM1: BioMAP Diversity Plus: 3C Assay for Intercellular Adhesion Molecule 1 (ICAM1) Biomarker Activity (AID 2283003); conditions: primary human endothelial cells (HUVEC); actives raise or lower the signal
Method in brief: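 Using DMSO as baseline, bidirectional curve fitting was applied to ICAM-1 ELISA signals from HUVEC in the 3C system, measured 24 h after compound addition.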

[16] = BSK_3C_Proliferation: Cell Proliferation Assessment in the BioMAP Diversity Plus: 3C Assay (AID 2283006); conditions: primary human endothelial cells (HUVEC);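 on AC50: potency may reflect either rise or fall in cell number versus DMSO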
Method in brief: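 Measured here: sulforhodamine B (0.1%) staining of TCA-fixed sub-confluent umbilical vein endothelial cultures 48 h post-dosing, absorbance 560 nm. DMSO served as negative control and baseline; both signal gain and loss were modelled.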

[17] = target: Nuclear receptor subfamily 1 group I member 2 (Homo sapiens) (UniProt O75469); test: ATG_PXR_TRANS: Attagene TRANS-FACTORIAL HepG2 Assay for human Pregnane X Receptor (PXR) (AID 2283008; active means hit-call score of the fitted dose curve at least 0.9, where 1 is the maximum)
Method in brief: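 Trans-factorial format: exogenous NR-Gal4 fusion activity, not endogenous factor, in transfected human HepG2 liver cells. After 24 h dosing, RNA isolated, reverse-transcribed, amplified and resolved by capillary electrophoresis; induction scored versus DMSO.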

[18] = target: human Retinoic Acid Receptor gamma (RARg), RARG (gene 5916) (UniProt P13631); test: ATG_RARg_TRANS: Attagene TRANS-FACTORIAL HepG2 Assay for human Retinoic Acid Receptor gamma (RARg) (AID 2283009; active means hit-call score of the fitted dose curve at least 0.9, where 1 is the maximum)
Method in brief: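 Gain-of-signal relative to DMSO is reported from fluorescent capillary electrophoresis of RT-PCR reporter products. These came from HepG2 cells expressing transfected RARg-GAL4 chimeras with UAS reporters, harvested 24 h after dosing.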

Measured: AC50

Chain of Cellular tumor antigen p53 (Homo sapiens) (P04637 whole entry, looked up): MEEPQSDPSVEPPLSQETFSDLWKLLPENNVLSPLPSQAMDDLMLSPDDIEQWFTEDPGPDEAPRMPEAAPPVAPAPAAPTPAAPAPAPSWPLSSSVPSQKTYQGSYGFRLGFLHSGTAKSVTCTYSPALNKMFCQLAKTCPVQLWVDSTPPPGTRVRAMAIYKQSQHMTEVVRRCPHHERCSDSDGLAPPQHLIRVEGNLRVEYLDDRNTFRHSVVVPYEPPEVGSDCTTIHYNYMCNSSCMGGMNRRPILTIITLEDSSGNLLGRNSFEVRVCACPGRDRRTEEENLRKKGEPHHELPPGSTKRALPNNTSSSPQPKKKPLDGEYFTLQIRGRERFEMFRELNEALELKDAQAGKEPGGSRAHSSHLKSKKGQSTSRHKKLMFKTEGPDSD
Chain of human Peroxisome Proliferator-activated Receptor delta (PPARd), PPARD (gene 5467) (Q03181 whole entry, looked up, the tested form may be a part): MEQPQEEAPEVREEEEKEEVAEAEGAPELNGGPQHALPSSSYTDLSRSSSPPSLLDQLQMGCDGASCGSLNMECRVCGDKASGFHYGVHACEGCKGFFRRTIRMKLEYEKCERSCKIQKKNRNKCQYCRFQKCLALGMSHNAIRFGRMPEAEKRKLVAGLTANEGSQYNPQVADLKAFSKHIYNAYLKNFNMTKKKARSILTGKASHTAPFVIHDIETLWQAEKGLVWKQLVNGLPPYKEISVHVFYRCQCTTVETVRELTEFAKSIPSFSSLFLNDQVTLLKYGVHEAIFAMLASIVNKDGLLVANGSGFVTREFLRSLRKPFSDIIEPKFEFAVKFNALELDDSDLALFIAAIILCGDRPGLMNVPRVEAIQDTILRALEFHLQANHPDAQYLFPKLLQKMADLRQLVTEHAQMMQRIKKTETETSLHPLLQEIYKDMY
Chain of Myc proto-oncogene protein (Homo sapiens) (P01106 whole entry, looked up): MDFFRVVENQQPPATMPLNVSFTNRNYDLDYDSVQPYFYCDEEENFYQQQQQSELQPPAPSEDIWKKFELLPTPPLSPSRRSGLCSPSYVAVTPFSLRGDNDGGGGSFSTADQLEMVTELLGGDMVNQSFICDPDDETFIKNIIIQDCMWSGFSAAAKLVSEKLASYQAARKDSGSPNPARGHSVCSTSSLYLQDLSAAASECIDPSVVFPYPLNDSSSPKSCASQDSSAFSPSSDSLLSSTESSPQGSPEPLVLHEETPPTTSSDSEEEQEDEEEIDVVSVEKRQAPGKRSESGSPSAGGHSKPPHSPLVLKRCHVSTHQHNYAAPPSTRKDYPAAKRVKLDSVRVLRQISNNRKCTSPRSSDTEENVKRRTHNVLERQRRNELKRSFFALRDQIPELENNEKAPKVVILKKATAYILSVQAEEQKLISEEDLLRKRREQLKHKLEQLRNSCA
Chain of Peroxisome proliferator-activated receptor gamma (Homo sapiens) (P37231 whole entry, looked up, the tested form may be a part): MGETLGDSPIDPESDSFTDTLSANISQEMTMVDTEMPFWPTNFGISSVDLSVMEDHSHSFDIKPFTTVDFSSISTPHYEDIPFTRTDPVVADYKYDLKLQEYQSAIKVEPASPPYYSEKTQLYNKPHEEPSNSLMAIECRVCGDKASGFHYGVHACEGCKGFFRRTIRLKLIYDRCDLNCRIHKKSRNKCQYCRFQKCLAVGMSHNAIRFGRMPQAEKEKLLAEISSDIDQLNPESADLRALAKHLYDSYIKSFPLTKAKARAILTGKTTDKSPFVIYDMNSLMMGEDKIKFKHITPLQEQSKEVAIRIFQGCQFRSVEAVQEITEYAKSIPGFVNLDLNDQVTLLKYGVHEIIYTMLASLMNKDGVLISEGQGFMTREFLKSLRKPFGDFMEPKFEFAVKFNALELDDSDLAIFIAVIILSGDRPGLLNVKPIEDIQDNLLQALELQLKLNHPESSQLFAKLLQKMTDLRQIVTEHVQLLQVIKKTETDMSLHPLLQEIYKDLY
Chain of human Peroxisome Proliferator-activated Receptor alpha (PPARa), PPARA (gene 5465) (Q07869 whole entry, looked up, the tested form may be a part): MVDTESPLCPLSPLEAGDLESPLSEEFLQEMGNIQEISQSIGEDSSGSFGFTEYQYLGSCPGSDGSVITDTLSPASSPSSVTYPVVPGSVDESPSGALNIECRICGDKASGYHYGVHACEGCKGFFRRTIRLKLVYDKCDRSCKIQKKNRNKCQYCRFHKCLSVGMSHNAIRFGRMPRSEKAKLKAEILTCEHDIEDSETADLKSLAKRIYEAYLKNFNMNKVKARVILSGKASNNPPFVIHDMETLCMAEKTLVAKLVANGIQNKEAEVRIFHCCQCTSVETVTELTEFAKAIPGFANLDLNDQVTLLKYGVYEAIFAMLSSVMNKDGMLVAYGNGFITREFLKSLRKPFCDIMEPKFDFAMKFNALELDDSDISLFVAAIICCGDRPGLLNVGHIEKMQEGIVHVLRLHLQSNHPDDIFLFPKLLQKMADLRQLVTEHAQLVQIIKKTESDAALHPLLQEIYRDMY
Chain of human RAR-related Orphan Receptor beta (RORb), RORB (gene 6096) (Q92753 whole entry, looked up, the tested form may be a part): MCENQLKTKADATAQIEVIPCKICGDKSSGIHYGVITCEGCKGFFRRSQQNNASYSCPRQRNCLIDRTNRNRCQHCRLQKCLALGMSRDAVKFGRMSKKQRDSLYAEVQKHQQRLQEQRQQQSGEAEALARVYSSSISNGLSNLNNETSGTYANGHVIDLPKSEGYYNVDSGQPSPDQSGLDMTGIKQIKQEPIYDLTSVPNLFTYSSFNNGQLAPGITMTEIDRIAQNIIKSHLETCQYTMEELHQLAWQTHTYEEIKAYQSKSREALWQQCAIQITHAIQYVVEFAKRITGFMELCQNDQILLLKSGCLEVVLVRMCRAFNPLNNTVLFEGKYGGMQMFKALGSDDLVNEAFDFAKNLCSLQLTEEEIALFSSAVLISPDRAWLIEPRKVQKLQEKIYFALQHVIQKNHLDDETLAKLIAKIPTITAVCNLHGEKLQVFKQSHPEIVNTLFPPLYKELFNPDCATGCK
Chain of Nuclear receptor subfamily 1 group I member 2 (Homo sapiens) (O75469 whole entry, looked up, the tested form may be a part): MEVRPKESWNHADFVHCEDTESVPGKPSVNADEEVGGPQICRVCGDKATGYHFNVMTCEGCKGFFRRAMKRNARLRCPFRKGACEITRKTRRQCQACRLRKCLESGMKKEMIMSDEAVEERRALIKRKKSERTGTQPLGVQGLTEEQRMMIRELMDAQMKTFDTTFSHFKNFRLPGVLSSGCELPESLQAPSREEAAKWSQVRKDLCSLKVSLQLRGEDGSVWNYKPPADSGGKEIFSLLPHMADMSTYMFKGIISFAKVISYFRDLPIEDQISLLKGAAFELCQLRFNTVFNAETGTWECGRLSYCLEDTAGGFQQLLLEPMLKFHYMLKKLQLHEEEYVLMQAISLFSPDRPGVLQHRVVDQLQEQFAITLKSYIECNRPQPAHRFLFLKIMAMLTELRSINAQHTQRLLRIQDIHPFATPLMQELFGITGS
Chain of human Retinoic Acid Receptor gamma (RARg), RARG (gene 5916) (P13631 whole entry, looked up, the tested form may be a part): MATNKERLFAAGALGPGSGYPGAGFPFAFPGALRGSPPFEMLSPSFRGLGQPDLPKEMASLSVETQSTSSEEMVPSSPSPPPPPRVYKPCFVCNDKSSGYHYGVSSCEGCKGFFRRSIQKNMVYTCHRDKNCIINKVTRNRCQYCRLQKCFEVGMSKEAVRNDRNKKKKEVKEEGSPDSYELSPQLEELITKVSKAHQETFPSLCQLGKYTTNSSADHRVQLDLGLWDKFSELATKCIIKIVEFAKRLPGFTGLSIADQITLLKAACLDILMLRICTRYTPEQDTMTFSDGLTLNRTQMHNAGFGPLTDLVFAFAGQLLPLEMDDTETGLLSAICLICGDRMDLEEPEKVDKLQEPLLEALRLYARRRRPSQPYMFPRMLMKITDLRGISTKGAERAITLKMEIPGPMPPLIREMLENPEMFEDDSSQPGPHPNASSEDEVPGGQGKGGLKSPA

CCC(=O)c1ccccc1
inactive: [1] | [2] | [3] | [4] | [5] | [6] | [7] | [8] | [9] | [10]

CC(C)(C)CC(C)(C)c1ccc(O)cc1
inactive: [1] | [2] | [3] | [5] | [6] | [8] | [17] | [10]
active: [4] 11 µM [middle of 4 runs] | [6] 16 µM and 16.4 µM | [11] 7.99 µM | [12] 7.17 µM | [13] 6.92 µM | [14] 8.11 µM | [15] 10.8 µM | [16] 7.69 µM | [17] 8.34 µM and 7.58 µM and 5.92 µM

Oc1ccc(-c2ccccc2)cc1
active: [2] 176 µM | [4] 100 µM | [5] 73.8 µM | [6] 27.9 µM | [11] 20 µM
not listed: [10]
inactive: all other assays above

COc1ccc(C=O)cc1
inactive: [1] | [2] | [3] | [4] | [5] | [6] | [7] | [8] | [9] | [10]

COc1cc(OC)nc(NC(=O)NS(=O)(=O)c2ncccc2C(=O)N(C)C)n1
active: [17] 100 µM
not listed: [14] | [18]
inactive: all other assays above

CCOP(=S)(OCC)Oc1nc(Cl)c(Cl)cc1Cl
active: [1] 69.6 µM | [4] 33.4 µM | [5] 117 µM | [12] 33.5 µM | [13] 25.8 µM | [14] 27.9 µM | [16] 20 µM | [9] 46.8 µM | [17] 5.64 µM
inactive: [2] | [3] | [6] | [11] | [8] | [15] | [10]

Cn1sc(Cl)cc1=O
active: [3] 139 µM | [4] 135 µM | [11] 16.2 µM | [13] 36.1 µM | [16] 13.7 µM
not listed: [7] | [8] | [10] | [14] | [17]
inactive: all other assays above
